# An excerpt weighted towards active compounds, which were near 2.5% of everything screened.
# Cruzain Triton – blocks cruzain activity in presence of Triton detergent | Potency, µM, inactives show max response, negative = inhibition, hits mostly inhibitors | 200,000 compounds, 0.43% hits | purified cruzain, Z-FR-AMC fluorescence, 0.01% Triton | AID 1478;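 note: plate controls were neutral wells for no effect and buffer without enzyme for full effect; nearly all actives have a fitted effect of over 40% in size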
# Target sequence (P25779 123-467 limits assumed): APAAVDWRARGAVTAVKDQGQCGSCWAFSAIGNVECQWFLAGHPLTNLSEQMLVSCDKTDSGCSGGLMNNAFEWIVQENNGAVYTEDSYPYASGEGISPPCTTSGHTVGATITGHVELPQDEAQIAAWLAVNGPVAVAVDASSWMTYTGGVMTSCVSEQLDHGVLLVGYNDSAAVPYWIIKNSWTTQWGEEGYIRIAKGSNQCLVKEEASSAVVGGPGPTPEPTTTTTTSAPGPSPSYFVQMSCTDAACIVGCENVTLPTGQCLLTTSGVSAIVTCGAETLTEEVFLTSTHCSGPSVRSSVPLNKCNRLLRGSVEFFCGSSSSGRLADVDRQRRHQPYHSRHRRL
#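 15 min RT preincubation of 1.5 nM cruzain with compound, then 2 uM Z-FR-AMC added; kinetic AMC fluorescence, 60 s delta. Triton X-100 0.01%, pH 5.5.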
# Cruzain inh noDet – inhibitors of Trypanosoma cruzi cruzain without detergent; 200,000 compounds, 2.3% hits; P25779; Potency, µM, inactives show max response, negative = inhibition, usual class: inhibitors; purified cruzain, Z-FR-AMC fluorescence, no detergent;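 note: plate controls were enzyme without inhibitor for no effect and buffer without enzyme for full effect; nearly all actives have a fitted effect of over 40% in size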
#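 Detergent-free condition (0.00005% Triton X-100) in acetate buffer pH 5.5 with DTT. 1.5 nM enzyme and compound were pre-mixed 15 min, then 2 uM Z-FR-AMC substrate added; reaction progress from fluorescence change between first and third reads (60 s).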
# Papain counter – papain (Carica papaya) inhibition counter-screen | purified papain, Z-FR-AMC fluorescence cleavage | AID 2161 | 410 compounds, 41% hits | shares compounds with Cruzain Triton | Potency, µM, without a hit: max response, negative = inhibition, hits mostly inhibitors;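 note: 0% = no-compound wells and -100% = no-enzyme wells; nearly all actives have a fitted effect of over 35% in size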
# Target sequence (P00784 whole entry, looked up): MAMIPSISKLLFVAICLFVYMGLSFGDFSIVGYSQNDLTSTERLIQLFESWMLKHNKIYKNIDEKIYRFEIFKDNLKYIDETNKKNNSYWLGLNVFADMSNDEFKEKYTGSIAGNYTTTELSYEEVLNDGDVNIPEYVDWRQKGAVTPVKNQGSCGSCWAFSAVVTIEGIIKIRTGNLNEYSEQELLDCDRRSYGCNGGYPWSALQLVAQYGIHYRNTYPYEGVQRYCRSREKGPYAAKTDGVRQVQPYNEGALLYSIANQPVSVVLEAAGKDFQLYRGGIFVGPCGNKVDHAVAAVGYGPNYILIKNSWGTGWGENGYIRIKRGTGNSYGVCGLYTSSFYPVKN
# * = called active by the depositor; ? = inconclusive; / = not tested or not shown. Calls come from the whole dose curve; as a rule, active = well fitted curve in the direction sought with a large enough effect; inconclusive = small, poorly fitted or top-dose-only effect, or another doubt; inactive = no such curve, though single readings can be large; an effect the other way counts as inactive or inconclusive. Potency is the fitted concentration of half-maximal effect.
SMILES,Cruzain Triton,Cruzain inh noDet,Papain counter
Cc1ccc(OCCCCn2c(CCNC(=O)C3CCCCC3)nc3ccccc32)cc1,/,/,32µM*
Cc1ccccc1-c1nc(Nc2ccncc2)c2ccccc2n1,0%,16%,/
NNC(=O)Cn1c(SCc2ccccc2)nc2ccccc21,3%,-1%,3%
COc1ccccc1N1CCN(c2ncnc3c2cnn3-c2cc(Cl)ccc2C)CC1,1%,12%,/
c1ccc(-c2ccc(CN3C[C@@H]4C(c5ccccc5)C5(c6ccccc6)CC4(C5)[C@H]3c3ccccc3)cc2)cc1 (stereo partly specified),4%,1%,/
CCN(c1ccccc1)c1nc(N)nc(C#N)n1,/,/,11µM*
CCNc1nc(C#N)nc(N2CCCCC2)n1,/,/,2.5µM*
CNC(=O)c1ccc2nc(-c3ccccc3)c(-c3ccccc3)nc2c1,/,/,-20%
Cc1ccc2cccc(NC(=O)c3ccc(-c4ccc(Br)cc4)o3)c2n1,1%,-12%,/
CC(=O)Nc1ccc(/C=C/C(=O)c2ccc(-n3nncc3-c3ccccc3)cc2)cc1,/,/,-6%
C[C@H](CCC(=O)O)[C@H]1CC[C@@H]2[C@@H]3CC[C@H]4C[C@@H](O)CC[C@@]4(C)[C@@H]3C[C@H](O)[C@@]21C,2%,?,/
COc1ccc(-n2ncc3c(NC4CCCC4)ncnc32)cc1,-1%,-18%,/
CC(C)(C)C(=O)O/N=C1/C(=O)N(c2ccccc2)c2ccccc21,1.6µM*,20µM*,25µM*
CCOc1cc(-c2ccc(OC(=O)c3ccc(C)cc3)c(OC)c2)cc(=O)c2c(C)oc(C)c12,0%,2%,/
COc1ccc(NC(=O)CSc2nc3c(c(=O)n2-c2ccccc2OC)SCC3)cc1,-3%,-8%,/
O=C(Cc1cccs1)Nc1nc(-c2ccccc2)cs1,-10%,0%,/
Clc1ccc2oc(-c3cccnc3NCc3ccccc3)nc2c1,-14%,-6%,/
O=C(CNC(=O)C1CCCCC1)OCC(=O)c1ccccc1,/,/,16µM*
O=C(CNC(=O)C1CCCCC1)OCC(=O)c1ccc(C2CCCCC2)cc1,/,/,-4%
CCOc1ccc(NCc2cccn2-c2nnc(N3CCC(C(=O)NCCc4ccc(OC)c(OC)c4)CC3)s2)cc1,2%,?,/
COc1ccc(-c2nc3ccc(NS(=O)(=O)c4ccc(Cl)cc4)cc3o2)cc1,-6%,-23%,/
CC(C)(C)c1ccc(OCCn2c(CCNC(=O)C3CCCCC3)nc3ccccc32)cc1,/,/,-20%
COc1cc(-c2nn3c(-c4cc(-c5ccccc5)n[nH]4)nnc3s2)cc(OC)c1OC,/,/,-2%
CC(O)[C@@H](O)[C@H]1CNc2nc(N)[nH]c(=O)c2N1 (stereo partly specified),-8%,7%,/
CC#C[C@]1(O)CC[C@H]2C3CCC4=CC(=O)CCC4=C3[C@@H](c3ccc(N(C)C)cc3)C[C@@]21C (stereo partly specified),-6%,?,/
SMILES,Cruzain Triton,Cruzain inh noDet,Papain counter
COc1cc(OC)c(NC(=O)N2CCc3c(sc4c3CCCC4)C2c2ccccc2)cc1Cl (stereo unspecified),0%,10µM*,/
CCCCNC(=O)CCCN1C(=O)c2ccccc2Sc2ncccc21,-1%,8%,/
CCCCCC(=O)NCC(C)NC(=O)CCCCC (stereo unspecified),-1%,13%,/
CCOc1nc(C#N)nc(N(c2ccccc2)c2ccccc2)n1,/,/,-8%
Cc1ccc(CSc2ncc(Cl)c(C(=O)Oc3ccc(F)cc3)n2)cc1,-1%,-4%,/
Cc1cccc(C)c1NC(=O)CSc1nnc(-c2ccco2)c(-c2ccco2)n1,?,-18%,/
Cc1ccc(S(=O)(=O)NC(=O)OC23COCN2COC3)cc1,1%,1%,/
COc1ccc(/C=N/Nc2nnc(-c3ccccc3)c(=O)[nH]2)cc1,0%,-17%,/
CC(C)CC(=O)O/N=C1\C(=O)N(c2ccccc2)c2ccccc21,0.63µM*,2.5µM*,1.1µM*
O=C(O)/C(=C\c1ccncc1)c1cccc2ccccc12,3%,3%,/
OCCNc1nc(Nc2ccccc2)nc(Nc2ccccc2)n1,-6%,-10%,/
O=C(Cn1c(=O)oc2cc(S(=O)(=O)N3CCCCCC3)ccc21)NC1CCCCCCC1,-9%,20µM*,12%
O=c1[nH]ncc2ccccc12,-1%,-2%,/
COc1ccc(-c2noc(CC(=O)Nc3ccc(C)c(F)c3)n2)cc1,-2%,-23%,/
O=C(Nc1ccc(-n2nncc2-c2ccccc2)cc1)c1ccccc1,/,/,5%
CCC(C)NC(=O)c1ccc2nc(-c3ccco3)c(-c3ccco3)nc2c1 (stereo unspecified),/,/,16µM*
COC(=O)c1cccc(C23CC4(C2)[C@H](CN(Cc2cccnc2)[C@@H]4c2ccccc2)C3c2ccc(Cl)nc2)c1 (stereo partly specified),0%,-1%,/
N#CCSc1nc2scc(-c3cccs3)c2c(=O)n1CCc1ccccc1,7%,16µM*,10%
N#Cc1c(NC(=O)CSc2ncnc3c2cnn3-c2ccccc2Cl)sc2c1CCCC2,3%,3.2µM*,10%
Cc1nnc2c(N3CCN(c4ccc(F)cc4)CC3)nc3ccc(C(=O)c4ccccc4)cc3n12,0%,-9%,/
O=C(N1CCOCC1)C12CCC3CC(CC(C3)C1)C2,4%,-2%,/
O=C(NCCc1nc2ccccc2n1CCCOc1ccc(Cl)cc1)C1CCCCC1,2µM*,16%,28µM*
CCC(C)NC(=O)CSc1ccc(Cl)cc1 (stereo unspecified),-1%,-10%,/
COc1ccc(-c2oc3ncn4nc(COc5ccc(C)cc5)nc4c3c2-c2ccc(OC)cc2)cc1,2%,7%,/
CSc1cccc(N2C(=O)N(CC(=O)NCc3ccccc3Cl)c3ccccc3S2(=O)=O)c1,1%,-16%,/
SMILES,Cruzain Triton,Cruzain inh noDet,Papain counter
COc1cc(NCC[C@@H]2CCCCN2)c2ncccc2c1,3%,-2%,/
COc1ccc2c(c1)CC(C(=O)NCCCN1CCN(c3ccc(F)cc3)CC1)CO2 (stereo unspecified),-1%,-8%,/
O=C(Nc1ccc(O)c(-c2nc3ccccc3o2)c1)C1(c2ccc([N+](=O)[O-])cc2)CCCC1,-3%,4µM*,13%
CCOC(=O)c1cc(-c2ccccc2)n(CC(=O)Nc2cccc(OC)c2)c1C,-2%,15%,/
Cc1ccc(OCCn2c(CCNC(=O)C3CCCCC3)nc3ccccc32)cc1,1.3µM*,-10%,-14%
CCN(CC)c1nc(C#N)nc(N2CCOCC2)n1,/,/,1µM*
CN(C(=O)CSc1nc2ccc(NC(=O)c3ccco3)cc2s1)c1ccccc1,-8%,3%,/
CCOc1ccc(/C=C/c2nc(C#N)c(N3CCCCCC3)o2)cc1,-3%,-21%,/
COc1cc(C(=O)COC(=O)CNC(=O)C2CCCCC2)cc(OC)c1OC,2.2µM*,2.5µM*,-28%
Cc1ccc(S(=O)(=O)NCCc2cn3ccsc3n2)cc1,0%,-4%,/
CCCNC(=O)N1CCCN(S(=O)(=O)c2ccc3c(ccn3CC)c2)CC1,0%,-12%,/
CC1CCN(S(=O)(=O)c2ccc3c(c2)CCC(=O)N3CC(=O)Nc2cccc(C#N)c2)CC1,-6%,-3%,/
Clc1nc(Cl)nc(N(c2ccccc2)c2ccccc2)n1,-2%,-10%,/
Clc1ccc(-c2nn3c(-c4cc(-c5ccccc5)n[nH]4)nnc3s2)cc1,/,/,7%
N#Cc1nc(N2CCCCC2)nc(N(c2ccccc2)c2ccccc2)n1,/,/,2.8µM*
Cc1ccc(NC(=O)Nc2nnc(Cc3ccc([N+](=O)[O-])cc3)s2)cc1,0%,-19%,/
O=C(N/N=C/c1cn(-c2ccccc2)nc1-c1ccc(F)cc1)c1ccc2c(c1)OCO2,3%,?,/
O=C(COC(=O)/C=C/c1ccc(Cl)cc1)Nc1ccccc1-c1ccccc1,-4%,10%,/
CCOC(=O)c1ccc(NC2=CC(c3ccc(O)c(OCC)c3)N(c3ccc(C(=O)OCC)cc3)C2=O)cc1 (stereo unspecified),-1%,0%,/
CCc1nnc(N/N=C/c2c(Cl)cccc2Cl)n1N,-3%,-7%,/

# Source: PubChem (National Center for Advancing Translational Sciences (NCATS))
